# Records with an inconclusive call do not appear. A call without a number means that no potency is given here. Active and inactive are the calls of the source. Unless noted, calls follow the shape of the dose curve; as a rule, active = well fitted curve in the direction sought with a large enough effect in the repeat runs; inconclusive = weak or mixed curves; inactive = no such curve, though single readings can be large; an effect the other way counts as inactive or inconclusive.
# Assays:
# [1] = qHTS assay to identify small molecule antagonists of the estrogen receptor alpha (ER-alpha) signaling pathway using the BG1 cell line in the presence of 0.1 nM 17-beta-estradiol - cell viability counter screen (AID 1259241); also: nearly all actives have a fitted effect of over 40% in size
# Method in brief: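 VM7Luc4E2 cells (endogenous full-length ER-alpha, 4xERE-luciferase), cultured 5 days in charcoal-stripped serum, exposed to compounds with 0.1 nM 17beta-estradiol (final) for 22 hr at 37C. Viability read in same wells as live-cell protease fluorescence after 30 min.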
# [2] = qHTS assay to identify small molecule antagonists of the androgen receptor (AR) signaling pathway using the MDA cell line in the presence of 0.5 nM R1881 - cell viability counter screen (AID 1259242); also: nearly all actives have a fitted effect of over 45% in size
# Method in brief: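 R1881 at 0.5 nM final stimulated MDA-kb2 cells during 16 hr compound treatment at 37C. Cytotoxicity read: CellTiter-Fluor fluorescence after 30 min.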
# [3] = qHTS assay to identify small molecule HDAC inhibitors (AID 1259364);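 also: wild-type HCT-116 cells with endogenous class I/II HDAC activity; top concentration of the series differs between compounds; nearly all actives have a fitted effect of over 45% in size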
# Method in brief: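 Relative class I and II HDAC activity is taken from the luminogenic signal in HCT-116 cells, with compound exposure 2 hr and reagent development 30 min at room temperature.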
# [4] = qHTS assay to identify small molecule HDAC inhibitors - cell viability counter screen (AID 1259365); also: series mostly up to about 92 µM; nearly all actives have a fitted effect of over 50% in size
# Method in brief: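 Wild-type HCT-116 cells, 1,500/well, cultured overnight, then compound-treated 2 h at 37 C. Viability measured as ATP luminescence with CellTiter-Glo after 30 min at room temperature.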
# [5] = qHTS assay to identify small molecule agonists of the sonic hedgehog signaling (Shh) pathway - cell viability counter screen (AID 1259366); also: nearly all actives have a fitted effect of over 50% in size; also: potency is read from the fitted curve at half-maximal effect
# Method in brief: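 NIH/3T3-derived Gli1-Luc reporter cells, 2,000 per well, received compound after 4 h and were treated about 23 h at 37C. Viability measured in the same wells by CellTiter-Fluor fluorescence after 1 h.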
# [6] = qHTS assay to identify small molecule antagonists of the sonic hedgehog signaling (Shh) pathway - cell viability counter screen (AID 1259367); also: nearly all actives have a fitted effect of over 55% in size; also: potency is read from the fitted curve at half-maximal effect
# Method in brief: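 After a 4 hr settling period, 3T3 Gli1-Luc cells were treated with DMSO-dissolved chemicals and conditioned medium, kept 24 hr at 37C in 5% CO2, and assayed for viability by CellTiter-Fluor fluorescence following 1 hr reagent incubation.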
# [7] = qHTS assay to identify small molecule agonists of the sonic hedgehog signaling (Shh) pathway (AID 1259368; calls by dose curve;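 also: NIH/3T3-derived 3T3Gli1-Luc cells carrying a stable Gli1-driven firefly luciferase reporter; series mostly up to about 92 µM; nearly all actives have a fitted effect of over 15% in size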)
# Method in brief: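 Mouse fibroblast (NIH/3T3) reporter cells with stably integrated Gli1-Luc were treated 24 hr with compound; firefly luciferase luminescence served as the read-out.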
# [8] = qHTS assay to identify small molecule antagonists of the sonic hedgehog signaling (Shh) pathway (AID 1259369; calls by dose curve; also: nearly all actives have a fitted effect of over 45% in size; also: potency is read from the fitted curve at half-maximal effect)
# Method in brief: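 Conditioned medium drives Shh signalling in 3T3Gli1-Luc cells; compounds in DMSO co-applied, 24hr at 37 C, then luciferase luminescence.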
# [9] = qHTS assay to identify small molecule agonists of the androgen receptor (AR) signaling pathway in the presence of an antagonist - cell viability counter screen (AID 1259379); also: nearly all actives have a fitted effect of over 25% in size; also: potency is read from the fitted curve at half-maximal effect
# Method in brief: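 A CellTiter-Fluor read-out measured viability of MDA-kb2 reporter cells (MMTV promoter with AR and GR response elements). Treatment: nilutamide 3.0uM final with compounds at 15 concentrations, 16 hr, 37C, 0% CO2.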
# [10] = qHTS assay to identify small molecule agonists of the estrogen receptor beta (ER-beta) signaling pathway - cell viability counter screen (AID 1259380); also: nearly all actives have a fitted effect of over 30% in size; also: potency is read from the fitted curve at half-maximal effect
# Method in brief: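 Cells used were ER-beta-UAS-bla HEK293T in medium with 2% charcoal-stripped FBS. They were treated for 16 hr at 37C. Viability came from CellTiter-Glo luminescence.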
# [11] = qHTS assay to identify small molecule antagonists of the estrogen receptor beta (ER-beta) signaling pathway - cell viability counter screen (AID 1259382); also: nearly all actives have a fitted effect of over 55% in size; also: potency is read from the fitted curve at half-maximal effect
# Method in brief: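 Agonist-stimulated (1nM E2) ER-beta-UAS-bla HEK293T cells are incubated with library compounds for 16 hr at 37C. Cell viability is then assessed in the reporter-assay wells by adding CellTiter-Glo and reading luminescence after 30 min.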
# [12] = biological target: Estrogen receptor (Homo sapiens) (UniProt P03372); test: qHTS assay to identify small molecule agonists of the estrogen receptor alpha (ER-alpha) signaling pathway in the presence of an antagonist (AID 1259383; calls by dose curve; also: top concentration of the series differs between compounds; nearly all actives have a fitted effect of over 15% in size)
# Sequence of Estrogen receptor (Homo sapiens) (P03372 whole entry, looked up): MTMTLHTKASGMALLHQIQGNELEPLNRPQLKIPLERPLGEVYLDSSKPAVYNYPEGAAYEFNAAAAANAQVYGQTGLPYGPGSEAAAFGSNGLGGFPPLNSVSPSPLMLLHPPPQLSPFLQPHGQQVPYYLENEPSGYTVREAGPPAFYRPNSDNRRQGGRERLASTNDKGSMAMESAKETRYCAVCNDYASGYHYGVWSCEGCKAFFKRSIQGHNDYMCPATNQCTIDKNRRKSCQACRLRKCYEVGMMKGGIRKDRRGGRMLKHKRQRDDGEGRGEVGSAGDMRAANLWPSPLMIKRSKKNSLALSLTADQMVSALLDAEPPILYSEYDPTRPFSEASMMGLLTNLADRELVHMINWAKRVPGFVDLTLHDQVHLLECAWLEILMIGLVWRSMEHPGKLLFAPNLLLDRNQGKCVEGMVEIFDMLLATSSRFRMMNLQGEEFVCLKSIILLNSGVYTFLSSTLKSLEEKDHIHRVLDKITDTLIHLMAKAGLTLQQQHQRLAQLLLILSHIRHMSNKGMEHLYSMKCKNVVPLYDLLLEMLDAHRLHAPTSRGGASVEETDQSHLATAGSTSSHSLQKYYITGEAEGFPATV
# Method in brief: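 Using VM7Luc4E2 cells seeded 24hr before treatment, antagonist ICI-182,780 (10.0nM final) was added, followed by compounds at 15 concentrations. Plates incubated 22hr; ONE-Glo luminescence quantified reporter activity.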
# [13] = qHTS assay to identify small molecule agonists or antagonists of the thyroid stimulating hormone receptor (TSHR) signaling pathway - wild type cell line counter screen (AID 1259384; calls by dose curve)
# Method in brief: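 Wild-type HEK293 cells were plated 18 h at 37 C/5% CO2, pin-dosed with compound plus Ro20-1724 medium, held 30 min at room temperature, then given cAMP-d2 and anti-cAMP-cryptate; fluorescence was read after 1 h. Fifteen concentrations, triplicate.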
# [14] = biological target: Thyrotropin receptor (Homo sapiens) (UniProt P16473); test: qHTS assay to identify small molecule antagonists of the thyroid stimulating hormone receptor (TSHR) signaling pathway (AID 1259385; calls by dose curve; also: nearly all actives have a fitted effect of over 20% in size)
# Sequence of Thyrotropin receptor (Homo sapiens) (P16473 whole entry, looked up): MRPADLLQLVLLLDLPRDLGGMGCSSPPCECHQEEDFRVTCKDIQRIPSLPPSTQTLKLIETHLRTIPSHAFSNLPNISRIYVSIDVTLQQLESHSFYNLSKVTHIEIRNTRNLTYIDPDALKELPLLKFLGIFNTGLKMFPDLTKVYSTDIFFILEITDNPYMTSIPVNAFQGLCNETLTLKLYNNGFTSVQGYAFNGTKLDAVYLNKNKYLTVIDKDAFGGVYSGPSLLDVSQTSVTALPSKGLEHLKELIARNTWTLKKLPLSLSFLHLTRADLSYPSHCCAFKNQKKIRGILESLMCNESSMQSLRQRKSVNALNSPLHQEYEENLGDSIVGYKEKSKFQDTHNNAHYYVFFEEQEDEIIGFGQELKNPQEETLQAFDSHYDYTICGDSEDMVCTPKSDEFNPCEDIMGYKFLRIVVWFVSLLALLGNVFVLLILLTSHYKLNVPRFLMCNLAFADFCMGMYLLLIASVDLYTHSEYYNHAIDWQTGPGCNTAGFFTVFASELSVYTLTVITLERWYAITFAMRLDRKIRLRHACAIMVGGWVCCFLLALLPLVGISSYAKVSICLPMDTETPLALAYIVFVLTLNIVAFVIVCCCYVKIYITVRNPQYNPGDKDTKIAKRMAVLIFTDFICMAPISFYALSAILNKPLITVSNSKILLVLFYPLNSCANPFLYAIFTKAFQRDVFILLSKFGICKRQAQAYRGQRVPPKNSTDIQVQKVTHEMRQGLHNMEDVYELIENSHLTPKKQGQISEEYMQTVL
# Method in brief: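 TSHR-HEK293 cells were plated and held 18 h at 37C/5% CO2, then given compound plus Ro20-1724 and stimulated with TSH at 1.5 ng/mL final. After 30 min at room temperature, cAMP was detected with cAMP-d2/anti-cAMP-cryptate (1 h) by fluorescence.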
# [15] = qHTS assay to identify small molecule phospholipidosis (PLD) inducers (AID 1259344; active = well fitted curve in the direction sought with a large enough effect; an effect the other way counts as inactive or inconclusive)
# Method in brief: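 HepG2 cells grown on collagen I take up LipidTOX Red while exposed to compound for 24 h; after fixation they are imaged at 20x and pit metrics are extracted.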
# [16] = biological target: Estrogen receptor beta (Homo sapiens) (UniProt Q92731); test: qHTS assay to identify small molecule agonists of the estrogen receptor beta (ER-beta) signaling pathway (AID 1259377; active = well fitted activation curve with a large enough effect in the signal ratio in the repeat runs, not every such curve was filed as active; the % refers to the signal ratio)
# Sequence of Estrogen receptor beta (Homo sapiens) (Q92731 whole entry, looked up): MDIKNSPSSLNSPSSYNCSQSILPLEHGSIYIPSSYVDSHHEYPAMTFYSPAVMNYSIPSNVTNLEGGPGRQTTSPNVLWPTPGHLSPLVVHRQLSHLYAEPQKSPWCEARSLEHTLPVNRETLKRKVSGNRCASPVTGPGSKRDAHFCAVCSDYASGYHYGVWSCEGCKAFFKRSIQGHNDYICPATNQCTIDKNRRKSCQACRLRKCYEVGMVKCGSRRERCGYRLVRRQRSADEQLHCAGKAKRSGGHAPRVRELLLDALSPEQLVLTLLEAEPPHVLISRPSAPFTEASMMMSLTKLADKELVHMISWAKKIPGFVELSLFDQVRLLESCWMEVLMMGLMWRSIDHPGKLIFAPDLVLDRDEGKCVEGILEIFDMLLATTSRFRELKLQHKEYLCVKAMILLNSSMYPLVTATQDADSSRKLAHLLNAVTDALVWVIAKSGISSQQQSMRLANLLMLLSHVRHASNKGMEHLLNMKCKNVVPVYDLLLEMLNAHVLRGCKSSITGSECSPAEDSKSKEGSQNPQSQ
# Method in brief: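 ER-beta-UAS-bla HEK293T cells in medium with 2% charcoal-stripped FBS were exposed to compounds for 16 h at 37C. Beta-lactamase reporter activity was read as fluorescence after 2 h with LiveBLAzer B/G FRET substrate at room temperature.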
# [17] = biological target: Estrogen receptor beta (Homo sapiens) (UniProt Q92731); test: qHTS assay to identify small molecule antagonists of the estrogen receptor beta (ER-beta) signaling pathway (AID 1259378; active = well fitted inhibition curve with a large enough effect in the signal ratio in the repeat runs, not every such curve was filed as active; the % refers to the signal ratio; also: potency is read from the fitted curve at half-maximal effect)
# Method in brief: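 ER-beta-UAS-bla HEK293T (GripTite) cells in 2% charcoal-stripped FBS medium were preincubated 6 hr at 37C, dosed with compound, then stimulated with 1 nM E2 (final) for 16 hr; beta-lactamase reporter read by B/G FRET fluorescence after 2 hr substrate loading.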
# [18] = biological target: Androgen receptor (Homo sapiens) (UniProt P10275); test: qHTS assay to identify small molecule antagonists of the androgen receptor (AR) signaling pathway using the MDA cell line in the presence of 0.5 nM R1881 (AID 1259243); also: potency is read from the fitted curve at half-maximal effect; nearly all actives have a fitted effect of over 50% in size
# Sequence of Androgen receptor (Homo sapiens) (P10275 whole entry, looked up): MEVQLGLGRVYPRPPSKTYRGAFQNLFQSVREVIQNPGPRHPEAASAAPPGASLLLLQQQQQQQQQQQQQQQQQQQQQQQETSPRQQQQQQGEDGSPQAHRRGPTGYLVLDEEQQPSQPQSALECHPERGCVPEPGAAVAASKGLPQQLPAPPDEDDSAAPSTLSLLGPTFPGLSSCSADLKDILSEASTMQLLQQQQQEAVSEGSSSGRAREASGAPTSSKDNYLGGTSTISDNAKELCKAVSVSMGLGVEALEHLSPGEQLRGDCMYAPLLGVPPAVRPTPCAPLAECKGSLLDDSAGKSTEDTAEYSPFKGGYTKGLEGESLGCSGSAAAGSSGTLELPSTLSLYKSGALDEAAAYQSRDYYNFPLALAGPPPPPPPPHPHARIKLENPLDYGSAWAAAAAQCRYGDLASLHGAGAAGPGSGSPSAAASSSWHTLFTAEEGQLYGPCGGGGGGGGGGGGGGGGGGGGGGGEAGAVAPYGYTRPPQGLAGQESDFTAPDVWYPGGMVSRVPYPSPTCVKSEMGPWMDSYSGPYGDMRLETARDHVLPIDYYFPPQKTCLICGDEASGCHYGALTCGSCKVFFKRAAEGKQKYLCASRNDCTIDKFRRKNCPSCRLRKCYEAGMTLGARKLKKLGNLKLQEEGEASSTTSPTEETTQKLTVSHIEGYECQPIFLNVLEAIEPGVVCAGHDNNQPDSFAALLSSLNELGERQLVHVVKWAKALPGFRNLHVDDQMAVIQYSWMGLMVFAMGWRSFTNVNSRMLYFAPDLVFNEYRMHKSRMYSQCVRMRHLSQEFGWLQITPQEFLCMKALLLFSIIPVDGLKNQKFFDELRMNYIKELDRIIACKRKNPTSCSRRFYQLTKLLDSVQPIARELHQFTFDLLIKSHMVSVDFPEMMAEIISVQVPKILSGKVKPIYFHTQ
# Method in brief: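 We exposed MDA-kb2 cells to compounds under 0.5 nM R1881 stimulation for 16 hr at 37C and quantified MMTV-driven luciferase by luminescence.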
# [19] = biological target: Estrogen receptor (Homo sapiens) (UniProt P03372); test: qHTS assay to identify small molecule antagonists of the estrogen receptor alpha (ER-alpha) signaling pathway using the BG1 cell line in the presence of 0.1 nM 17-beta-estradiol (AID 1259244); also: nearly all actives have a fitted effect of over 50% in size; also: potency is read from the fitted curve at half-maximal effect
# Method in brief: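 VM7Luc4E2; 4xERE-luciferase; 0.1 nM E2 final; 22 h co-incubation, 37C; ONE-Glo luminescence after 30 min at room temperature.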
# [20] = biological target: Androgen receptor (Homo sapiens) (UniProt P10275); test: qHTS assay to identify small molecule agonists of the androgen receptor (AR) signaling pathway in the presence of an antagonist (AID 1259381; calls by dose curve; also: nearly all actives have a fitted effect of over 15% in size)
# Method in brief: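 Using human MDA-kb2 cells with an MMTV promoter–luciferase construct (AR and GR response elements), agonist activity is scored under 3.0uM nilutamide (final) co-treatment; 16hr incubation, 37C, luminescence readout via ONE-Glo.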
SMILES,Potency [1],Potency [2],Potency [3],outcome [4],Potency [5],Potency [6],outcome [7],Potency [8],Potency [9],Potency [10],Potency [11],Potency [12],Potency [13],Potency [14],Potency [15],Potency [16],Potency [17],Potency [18],Potency [19],Potency [20]
CC(C)(C)C1CCCCC1O (configuration not stated),inactive,inactive,inactive,inactive,inactive,inactive,inactive,inactive,inactive,inactive,inactive,inactive,inactive,inactive,–,–,–,–,–,–
CC(C)=CCCC(C)CC=O (configuration not stated),inactive,inactive,inactive,inactive,inactive,inactive,inactive,inactive,inactive,–,inactive,–,–,inactive,–,–,–,–,–,–
CN(C)C/C=C(/c1ccc(Br)cc1)c1cccnc1,inactive,inactive,inactive,–,inactive,inactive,inactive,–,inactive,inactive,inactive,–,inactive,inactive,inactive,–,–,–,–,–
Oc1ccc(Cc2ccccc2)cc1,inactive,inactive,inactive,inactive,–,–,inactive,–,inactive,–,inactive,–,–,inactive,–,–,–,–,–,–
CC(O)C1CCCCC1 (configuration not stated),inactive,inactive,inactive,inactive,–,–,inactive,inactive,inactive,inactive,inactive,–,–,inactive,–,inactive,inactive,–,–,–
Cc1ccc(O)c([C@H](CCN(C(C)C)C(C)C)c2ccccc2)c1,inactive,–,inactive,inactive,inactive,inactive,inactive,–,–,–,–,–,inactive,inactive,inactive,inactive,inactive,–,–,–
O=[N+]([O-])c1cc[n+]([O-])cc1,–,inactive,inactive,inactive,–,–,inactive,30.6 µM (active),inactive,27.3 µM (active),–,inactive,inactive,–,–,–,43.3 µM (active),54.5 µM (active),54.5 µM (active),inactive
CCOc1ccc(NC(=O)CC(C)=O)cc1,inactive,inactive,–,inactive,inactive,inactive,inactive,inactive,inactive,inactive,inactive,–,–,–,–,inactive,inactive,–,–,–
CC[C@H](C)[C@@H](C(=O)O)n1sc2ccccc2c1=O,inactive,inactive,inactive,inactive,–,inactive,inactive,27.3 µM (active),inactive,–,30.6 µM (active),–,inactive,inactive,–,inactive,–,–,–,–
COc1cc(C(C)(C)C)c(O)c(C(C)(C)C)c1,inactive,inactive,inactive,–,inactive,inactive,inactive,inactive,inactive,–,inactive,–,–,inactive,–,–,–,–,–,–
CCCCC(CC)(CO)CO,inactive,inactive,inactive,inactive,–,inactive,inactive,inactive,inactive,inactive,inactive,–,–,inactive,–,–,–,–,–,–
O=CNc1ccccc1,inactive,inactive,inactive,–,inactive,–,inactive,inactive,inactive,inactive,inactive,–,–,–,–,inactive,inactive,–,–,–
CCCCc1cc2ccccc2c(OCCN(C)C)n1,inactive,inactive,inactive,inactive,inactive,–,inactive,–,inactive,–,–,–,inactive,–,–,–,–,–,–,–
S=C(S)NCCNC(=S)S,inactive,inactive,inactive,inactive,–,inactive,inactive,inactive,inactive,–,inactive,–,inactive,inactive,–,inactive,inactive,–,–,–
O=S1(=O)N=C(O)c2ccccc21,inactive,inactive,inactive,–,inactive,–,inactive,inactive,inactive,inactive,inactive,–,inactive,inactive,–,–,–,–,–,–
NCCCOCCOCCOCCCN,inactive,inactive,inactive,–,–,inactive,inactive,–,–,15.4 µM (active),–,inactive,–,–,–,–,–,–,–,–
N#Cc1c(F)cccc1F,inactive,inactive,inactive,–,–,inactive,inactive,inactive,inactive,inactive,inactive,–,inactive,inactive,–,–,–,–,–,–
C=Cc1c(C)c2cc3[nH]c(cc4nc(cc5nc(cc1[nH]2)C(C)=C5CCC(=O)O)C(CCC(=O)O)=C4C)c(C)c3C=C,–,–,inactive,inactive,13.3 µM (active),23.7 µM (active),inactive,–,21.1 µM (active),inactive,inactive,inactive,inactive,inactive,inactive,inactive,inactive,–,inactive,–
c1ccc(OCc2ccc(CCCN3CCOCC3)cc2)cc1,–,inactive,–,inactive,inactive,–,inactive,–,29.8 µM (active),inactive,inactive,inactive,inactive,inactive,inactive,inactive,inactive,29.8 µM (active),–,inactive
Cc1cc(O)ccc1N,–,–,–,inactive,–,48.8 µM (active),inactive,17.3 µM (active),–,48.8 µM (active),–,–,inactive,–,–,–,–,43.5 µM (active),15.4 µM (active),inactive
CC1=CCC(C(C)C)C=C1 (configuration not stated),inactive,inactive,inactive,inactive,inactive,–,inactive,inactive,inactive,inactive,inactive,inactive,–,–,–,–,–,–,–,–
